{"source": "PubChem BioAssay (NCI)", "note": "This is part of a sample that, as a whole, favours compounds with a hit. Of some 83,000 tested, about 20% had one in any assay.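 How to read the values: 0–100, growth inhibition (40 = 60% inhibited); 0, no net growth; -100 to 0, cell death (-40 = 40% of starting cells died; -100 = all dead).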 Active and inactive are the calls of the source. Rule for the calls: active = growth percent below 10; inactive = the rest."}
{"test_system": "EKVX NSCLC", "test": "NCI-60 one-dose screen, 48 h (100 = growth as untreated, 0 = no growth, -100 = all killed)", "conditions": "10 µM"}
{"smiles": "O=C(/C=C/c1ccco1)c1nc2ccccc2n1Cc1ccc(Br)cc1", "growth": "17.8% (inactive)"}
{"smiles": "O=C(/C=C/c1ccco1)c1nc2ccccc2n1Cc1ccc(F)cc1", "growth": "58.9% (inactive)"}
{"smiles": "C#CC[Se]C(=O)c1ccc2n[se]nc2c1", "growth": "13.8% (inactive)"}
{"smiles": "O=C(/C=C/c1ccc(Cl)cc1)c1nc2ccccc2n1Cc1ccc(Br)cc1", "growth": "39.9% (inactive)"}
{"smiles": "CCOP(=O)(OCC)C(NC(C)=O)C(=O)SCCN", "note": "(stereo not given)", "growth": "100% (inactive)"}
{"smiles": "CC12OOC(C)(OO1)C2CCC(=O)OCCNc1ccnc2cc(Cl)ccc12", "note": "(stereo not given)", "growth": "-60.6% (active)"}
{"smiles": "Cc1ccc2[nH]c(=S)n(-c3ccc(F)cc3)c(=O)c2c1", "growth": "95.1% (inactive)"}
{"smiles": "CCOC(=O)C1=C(Nc2ccccc2)C(=O)OC12C(=O)Nc1ccccc12", "note": "(stereo not given)", "growth": "95.2% (inactive)"}
{"smiles": "CC[C@]12C=CCN3CC[C@@]4(c5ccc(OC)cc5N(C)[C@H]4[C@@](O)(C(=O)OC)[C@@H]1OC(=O)CCCC[P+](C1CCCCC1)(C1CCCCC1)C1CCCCC1)[C@@H]32", "growth": "13.2% (inactive)"}
{"smiles": "COCCOCCOCCOc1ccc(-n2cc(CCCN(CCNc3ccnc4cc(Cl)ccc34)C(=O)CCC(=O)O[C@@H]3O[C@@H]4OC5(C)CC[C@H]6[C@H](C)CC[C@@H]([C@H]3C)[C@@]46OO5)nn2)cc1", "growth": "53.5% (inactive)"}
{"smiles": "COP(=O)(CC(F)(F)C(F)(F)F)OC", "growth": "81.1% (inactive)"}
{"smiles": "CC12OOC(C)(OO1)C2CCC(=O)NCCNc1ccnc2cc(Cl)ccc12", "note": "(stereo not given)", "growth": "88.6% (inactive)"}
{"smiles": "CC[C@]12C=CCN3CC[C@@]4(c5ccc(OC)cc5N(C)[C@H]4[C@@](O)(C(=O)OC)[C@@H]1OC(=O)CCC[P+](c1ccc(C)cc1)(c1ccc(C)cc1)c1ccc(C)cc1)[C@@H]32", "growth": "-94.7% (active)"}
{"smiles": "CC[C@]12C=CCN3CC[C@@]4(c5ccc(OC)cc5N(C)[C@H]4[C@@](O)(C(=O)OC)[C@@H]1OC(=O)CCC[P+](C1CCCCC1)(C1CCCCC1)C1CCCCC1)[C@@H]32", "growth": "15.4% (inactive)"}
{"smiles": "CC1=C(COCCOC(=O)c2ccc(S(=O)(=O)F)cc2)C2=C(C)C3(CC3)[C@@](C)(O)C(=O)C2=C1", "growth": "-32.7% (active)"}
{"smiles": "CC1=C(CCC=NNC(N)=O)C2=C(C)C3(CC3)[C@@](C)(O)C(=O)C2=C1", "growth": "-25.1% (active)"}
{"smiles": "CC[C@@]12CC(C(=O)OC)=C3Nc4cc5c(cc4[C@@]34CCN(C[C@H]3O[C@H]31)[C@@H]24)[C@@H]1[C@H](O5)[C@@H](O)[C@@]2(CC)CC(C(=O)OC)=C3Nc4cc(OC)ccc4[C@@]34CCN1[C@@H]24", "growth": "31.3% (inactive)"}
{"smiles": "C[C@H]1[C@H](OC(=O)CCC(=O)N(CCCc2cn(-c3ccc(CN4CCOCC4)cc3)nn2)CCNc2ccnc3cc(Cl)ccc23)O[C@@H]2OC3(C)CC[C@H]4[C@H](C)CC[C@@H]1[C@@]24OO3", "growth": "49% (inactive)"}
{"smiles": "C[C@H]1[C@@H](Oc2ccc(-c3cn(-c4ccnc5cc(Cl)ccc45)nn3)cc2)O[C@@H]2OC3(C)CC[C@H]4[C@H](C)CC[C@@H]1[C@@]24OO3", "growth": "29.7% (inactive)"}
{"smiles": "COc1ccc(/C=C/C(=O)c2nc3ccccc3n2Cc2ccc(Br)cc2)cc1", "growth": "52.5% (inactive)"}
